Assay results as given in PubChem BioAssay AID1159580 (chemical genetic matrix, 2015).
About 2,000 (36%) of roughly 5,500 compounds were called active. Another 18% or so got no clear call; they are omitted. No stated cut-off is given here; in the data, active means normalized growth mostly below about 0.91 (no sharp cut-off); inconclusive means no clear call, values can overlap the other calls; inactive means mostly above about 0.92. The list shows a part of the results.

Test: chemical genetic growth profiling, strain panel (AID 1159580);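 further: tested at 20 µM; growth read once vehicle control cultures reached saturation at 30 °C; 1 = growth at the plate median or of vehicle wells; lower values mean less growth of the strain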
Settings: growth OD

Measured: normalized growth

C[C@H](N)[C@H](O)c1ccc(O)c(O)c1
inactive: S. cerevisiae deletion strains, locus YJR066W, strain TOR1, active compounds read low 0.948 | S. cerevisiae deletion strains, locus YJR075W, strain HOC1, active compounds read low 0.993 | S. cerevisiae deletion strains, locus YKL009W, strain mrt4, active compounds read low 0.994 | S. cerevisiae deletion strains, locus YKL068W, active compounds read low 0.986 | S. cerevisiae deletion strains, locus YKL085W, strain MDH1 (second series), active compounds read low 0.983 | S. cerevisiae deletion strains, locus YKL085W, strain MDH1, active compounds read low 0.983 | S. cerevisiae deletion strains, locus YKL160W, strain elf1, active compounds read low 0.981 | S. cerevisiae deletion strains, locus YKR001C, strain vps1, active compounds read low 0.978 | S. cerevisiae deletion strains, locus YKR026C, strain gcn3, active compounds read low 1 | S. cerevisiae deletion strains, locus YKR091W, strain srl3, active compounds read low 0.998 | S. cerevisiae deletion strains, locus YLL001W, strain dnm1, active compounds read low 0.954 | S. cerevisiae deletion strains, locus YLL026W, active compounds read low 1.01 | S. cerevisiae deletion strains, locus YLL041C, strain sdh2, active compounds read low 1.01 | S. cerevisiae deletion strains, locus YLR027C, strain aat2, active compounds read low 1.01 | S. cerevisiae deletion strains, locus YLR039C, strain RIC1, active compounds read low 0.959 | S. cerevisiae deletion strains, locus YLR058C, strain SHM2, active compounds read low 0.993 | S. cerevisiae deletion strains, locus YLR102C, strain apc9, active compounds read low 0.988 | S. cerevisiae deletion strains, locus YLR113W, strain HOG1, active compounds read low 0.967 | S. cerevisiae deletion strains, locus YLR221C, strain rsa3, active compounds read low 0.979 | S. cerevisiae deletion strains, locus YLR258W, strain gsy2, active compounds read low 0.996 | S. cerevisiae deletion strains, locus YLR262C, strain YPT6 (second series), active compounds read low 0.974 | S. cerevisiae deletion strains, locus YLR262C, strain YPT6, active compounds read low 1.04 | S. cerevisiae deletion strains, locus YLR268W, strain sec22, active compounds read low 0.969 | S. cerevisiae deletion strains, locus YLR320W, strain mms22, active compounds read low 1.01 | S. cerevisiae deletion strains, locus YLR330W, strain CHS5, active compounds read low 0.995 | S. cerevisiae deletion strains, locus YLR342W, strain FKS1 (second series), active compounds read low 0.968 | S. cerevisiae deletion strains, locus YLR342W, strain FKS1, active compounds read low 1.01 | S. cerevisiae deletion strains, locus YLR357W, strain rsc2, active compounds read low 0.983 | S. cerevisiae deletion strains, locus YLR370C, strain arc18, active compounds read low 1 | S. cerevisiae deletion strains, locus YLR371W, strain rom2, active compounds read low 0.963 | S. cerevisiae deletion strains, locus YLR384C, strain iki3, active compounds read low 0.998 | S. cerevisiae deletion strains, locus YLR418C, strain cdc73, active compounds read low 0.948 | S. cerevisiae deletion strains, locus YML016C, strain PPZ1, active compounds read low 0.994 | S. cerevisiae deletion strains, locus YML032C, strain rad52, active compounds read low 0.988 | S. cerevisiae deletion strains, locus YML120C, strain ndi1, active compounds read low 0.985 | S. cerevisiae deletion strains, locus YML124C, strain tub3, active compounds read low 0.994 | S. cerevisiae deletion strains, locus YMR058W, strain fet3, active compounds read low 1 | S. cerevisiae deletion strains, locus YMR078C, strain ctf18, active compounds read low 0.973 | S. cerevisiae deletion strains, locus YMR125W, strain sto1, active compounds read low 0.994 | S. cerevisiae deletion strains, locus YMR129W, active compounds read low 1 | S. cerevisiae deletion strains, locus YMR205C, strain PFK2, active compounds read low 0.994 | S. cerevisiae deletion strains, locus YMR223W, strain ubp8, active compounds read low 0.953 | S. cerevisiae deletion strains, locus YMR231W, strain pep5, active compounds read low 0.999 | S. cerevisiae deletion strains, locus YMR263W, strain SAP30, active compounds read low 0.997 | S. cerevisiae deletion strains, locus YMR307W, strain GAS1, active compounds read low 0.95 | S. cerevisiae deletion strains, locus YNL067W, strain RPL9B, active compounds read low 1 | S. cerevisiae deletion strains, locus YNL071W, strain lat1, active compounds read low 1.02 | S. cerevisiae deletion strains, locus YNL183C, strain NPR1, active compounds read low 0.963 | S. cerevisiae deletion strains, locus YNL209W, strain ssb2, active compounds read low 0.991 | S. cerevisiae deletion strains, locus YNL233W, strain BNI4, active compounds read low 0.987 | S. cerevisiae deletion strains, locus YNL248C, strain rpa49, active compounds read low 0.995 | S. cerevisiae deletion strains, locus YNL250W, strain rad50, active compounds read low 0.967 | S. cerevisiae deletion strains, locus YNL271C, strain bni1, active compounds read low 0.964 | S. cerevisiae deletion strains, locus YNL298W, strain CLA4, active compounds read low 0.966 | S. cerevisiae deletion strains, locus YNL307C, strain MCK1, active compounds read low 0.979 | S. cerevisiae deletion strains, locus YNL322C, strain KRE1 (second series), active compounds read low 0.991 | S. cerevisiae deletion strains, locus YNR049C, strain mso1, active compounds read low 1 | S. cerevisiae deletion strains, locus YNR052C, strain pop2, active compounds read low 0.963 | S. cerevisiae deletion strains, locus YOL006C, strain TOP1, active compounds read low 0.878 | S. cerevisiae deletion strains, locus YOL012C, strain htz1 1.03 | S. cerevisiae deletion strains, locus YOL147C, strain pex11, active compounds read low 0.983 | S. cerevisiae deletion strains, locus YOR001W, strain rrp6, active compounds read low 1.02 | S. cerevisiae deletion strains, locus YOR061W, strain CKA2, active compounds read low 0.996 | S. cerevisiae deletion strains, locus YOR069W, strain VPS5, active compounds read low 0.99 | S. cerevisiae deletion strains, locus YOR070C, strain gyp1, active compounds read low 1 | S. cerevisiae deletion strains, locus YOR080W, strain dia2, active compounds read low 1.01 | S. cerevisiae deletion strains, locus YOR083W, strain WHI5, active compounds read low 0.981 | S. cerevisiae deletion strains, locus YOR106W, strain vam3, active compounds read low 0.976 | S. cerevisiae deletion strains, locus YOR136W, strain idh2, active compounds read low 0.991 | S. cerevisiae deletion strains, locus YOR144C, strain elg1, active compounds read low 0.984 | S. cerevisiae deletion strains, locus YOR184W, strain ser1, active compounds read low 0.977 | S. cerevisiae deletion strains, locus YOR231W, strain MKK1, active compounds read low 1.01 | S. cerevisiae deletion strains, locus YOR265W, strain rbl2, active compounds read low 1 | S. cerevisiae deletion strains, locus YOR270C, strain vph1, active compounds read low 1.02 | S. cerevisiae deletion strains, locus YOR290C, strain snf2, active compounds read low 0.958 | S. cerevisiae deletion strains, locus YOR316C, strain cot1, active compounds read low 0.986 | S. cerevisiae deletion strains, locus YPL051W, strain arl3, active compounds read low 0.976 | S. cerevisiae deletion strains, locus YPL078C, strain atp4, active compounds read low 0.989 | S. cerevisiae deletion strains, locus YPL106C, strain sse1, active compounds read low 0.959 | S. cerevisiae deletion strains, locus YPL240C, strain hsp82, active compounds read low 1.01 | S. cerevisiae deletion strains, locus YPL241C, strain CIN2, active compounds read low 1 | S. cerevisiae deletion strains, locus YPL256C, strain CLN2, active compounds read low 0.992 | S. cerevisiae deletion strains, locus YPR119W, strain clb2, active compounds read low 0.982 | S. cerevisiae deletion strains, locus YPR141C, strain kar3, active compounds read low 0.975 | S. cerevisiae deletion strains, locus YPR163C, strain tif3, active compounds read low 0.986 | S. cerevisiae deletion strains, locus YPR167C, strain met16, active compounds read low 0.993 | S. cerevisiae deletion strains, strain wtn01, active compounds read low 0.971 | S. cerevisiae strains, strain wild type, active compounds read low 1.01
